Shown is part of a subset that was picked to be rich in hits.
Shiga inhibitor – inhibitors of Shiga toxin in Vero cells; Vero cells, Shiga toxin protein synthesis inhibition reporter; inhibition, % at 38.7 µM; 9.2% of 290,000 active; AID 2315; in the data active = inhibition mostly above about 28%, no sharp cut-off; inactive = mostly below about 43%; note: 0% is about no effect
Cycloheximide cs – affects cycloheximide protein synthesis inhibition readout, counter-screen | cell reporter, cycloheximide protein synthesis inhibition counterscreen | max response, % | 12% of 300,000 active; in the data active = max response mostly above about 13%, no sharp cut-off; inactive = mostly below about 14%; note: read at 38.3 µM for the half of the compounds with a filed dose; 0% is about no effect
LmPK inh – blocks Leishmania mexicana pyruvate kinase activity; AID 1721; Potency, µM (series often up to 57.5 µM), for inactives: top-dose activity change, negative = inhibition, most hits filed as inhibitors; 0.37% of 290,000 active; Q27686; purified LmPK, Kinase-Glo ATP luminescence, 1 h; note: potency is the fitted concentration of half-maximal effect; % is set by controls: 0 for no effect and ±100 for the full control effect
Target sequence (Q27686 whole entry, looked up): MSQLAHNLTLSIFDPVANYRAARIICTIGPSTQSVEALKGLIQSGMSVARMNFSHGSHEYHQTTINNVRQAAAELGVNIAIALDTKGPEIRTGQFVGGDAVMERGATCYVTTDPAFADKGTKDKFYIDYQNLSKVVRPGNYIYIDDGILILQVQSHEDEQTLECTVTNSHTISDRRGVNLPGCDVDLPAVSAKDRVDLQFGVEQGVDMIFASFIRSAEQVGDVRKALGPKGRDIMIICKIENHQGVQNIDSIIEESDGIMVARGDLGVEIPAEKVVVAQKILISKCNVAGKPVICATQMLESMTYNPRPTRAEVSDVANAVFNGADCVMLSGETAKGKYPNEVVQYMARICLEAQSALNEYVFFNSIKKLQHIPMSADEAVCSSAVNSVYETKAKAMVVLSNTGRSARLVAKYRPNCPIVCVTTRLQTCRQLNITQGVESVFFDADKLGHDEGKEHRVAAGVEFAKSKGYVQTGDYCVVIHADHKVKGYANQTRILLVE
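0.1 nM LmPK, 0.5 mM PEP, 0.1 mM ADP; 50 mM imidazole pH 7.2, 7 mM MgCl2, 50 mM KCl; 1 h RT. Kinase-Glo luminescence readout, normalized to no-enzyme (full inhibition) and uninhibited wells.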
FBPA Giardia inh – Giardia lamblia aldolase inhibition; A8B2U2; purified Giardia FBPA; Potency, µM (doses to about 59.6 µM), inactives show top-dose activity, negative = inhibition, most hits filed as inhibitors; 0.71% of 290,000 active; note: potency is the fitted concentration of half-maximal effect; % is set by controls: 0 for no effect and ±100 for the full control effect; nearly all actives have a fitted effect of over 55% in size
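Giardia FBPA (40 nM reagent) was preincubated 10 min at RT with compound (up to 57.5 uM final), then substrate plus GAPDH/TPI/NAD/arsenate coupling system with diaphorase/resazurin was added; resorufin fluorescence (525/598 nm) was read after 20 min.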
TbPYK inhibitor – inhibitors of Trypanosoma brucei pyruvate kinase; Q57TT1; TbPYK enzyme, Kinase-Glo Plus ATP luminescence, 45 min; Potency, µM (series often up to 76.8 µM), without a hit: at the highest dose activity, negative = inhibition, hits mostly inhibitors; 0.12% of 410,000 active; note: potency is the fitted concentration of half-maximal effect; % is set by controls: 0 for no effect and ±100 for the full control effect; nearly all actives have a fitted effect of over 50% in size
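Luminescent Kinase-Glo Plus end-point after 45 min room-temperature reaction of T. brucei pyruvate kinase started with 130 uM ADP (final). Buffer TEA 50 mM pH 7.2 with KCl, MgCl2, BSA, Tween-20; titration-based qHTS with fitted concentration-effect curves.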
RE007 growth inh – less growth of the S. pombe RE007 Vpr strain; S. pombe RE007 Vpr strain, BacTiter-Glo ATP luminescence, 24 h; Potency, µM (series often up to 92.2 µM), without a hit: at the highest dose activity change, negative = less growth, usual class: inhibitors; 0.21% of 360,000 active; AID 651644; active = well fitted falling curve with a large enough effect; inconclusive = small, poorly fitted or top-dose-only effect; inactive = no such curve, though single readings can be large or run the other way; note: potency is the fitted concentration of half-maximal effect; % is set by controls: 0 for no effect and ±100 for the full control effect; nearly all actives have a fitted effect of over 50% in size
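Fission yeast strain RE007, carrying one chromosomally integrated HIV-1 vpr copy, was seeded at OD 0.01 in PMG+AL medium with 23 nL pinned compound. After 24 h at 30 °C and 99% humidity, viability was read by BacTiter-Glo luminescence.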
Active calls of the source: *; [ ] = another dose, or the depositor's remark. Unless noted, calls come from the whole dose curve; as a rule, active = well fitted curve in the direction sought with a large enough effect; inconclusive = small, poorly fitted or top-dose-only effect, or another doubt; inactive = no such curve, though single readings can be large; an effect the other way counts as inactive or inconclusive.

For C=C(C)C1Cc2cc3ccc(=O)oc3cc2O1 (configuration not stated) the results were Shiga inhibitor 27, Cycloheximide cs 16*, LmPK inh 1%, FBPA Giardia inh 6%, TbPYK inhibitor 5% and RE007 growth inh -15%.
For Cc1ccc(C2=Nc3ccccc3SC(c3cccc([N+](=O)[O-])c3)C2)cc1 (configuration not stated) the results were Shiga inhibitor 70*, Cycloheximide cs 35*, LmPK inh 3%, FBPA Giardia inh inconclusive, TbPYK inhibitor -7% and RE007 growth inh -2%.
`CCc1ccc2nc(N3CCN(C)CC3)c(C#N)cc2c1` gave Shiga inhibitor 17*, Cycloheximide cs 22*, LmPK inh 1%, FBPA Giardia inh -5%, TbPYK inhibitor 0% and RE007 growth inh 3%.
For Cc1ccc(C)c(OCC(=O)Nc2ccc3c(c2)OCO3)c1C the results were Shiga inhibitor 10, Cycloheximide cs 7, LmPK inh 0%, FBPA Giardia inh -7%, TbPYK inhibitor -17% and RE007 growth inh -27%.
`CCCCOc1ccc(NC(=O)CSc2ccc(C(=O)O)cn2)cc1` gave TbPYK inhibitor 1%.
For CC1CCN(c2c([N+](=O)[O-])nn(-c3ccc4c(c3)OCCO4)[n+]2[O-])CC1 the results were Shiga inhibitor 162*, Cycloheximide cs 61*, LmPK inh 6%, FBPA Giardia inh -20%, TbPYK inhibitor 2% and RE007 growth inh 0%.
Screening Cc1cccc(-c2cc3c(nn2)-c2ccccc2C3=O)c1 returned Shiga inhibitor 48*, Cycloheximide cs 30*, LmPK inh 7.1µM*, FBPA Giardia inh -27%, TbPYK inhibitor -20% and RE007 growth inh inconclusive.
For COc1ccc2ccccc2c1/C=N/NC(=O)c1ccccc1F the results were Shiga inhibitor 26, Cycloheximide cs 11*, LmPK inh -4%, FBPA Giardia inh -23%, TbPYK inhibitor 1% and RE007 growth inh -12%.
`Cc1ccc(C(=O)Nc2sc(C)c(-c3ccccc3)c2C(N)=O)cc1[N+](=O)[O-]` gave Shiga inhibitor 127*, Cycloheximide cs 62*, LmPK inh 2%, FBPA Giardia inh 8%, TbPYK inhibitor -11% and RE007 growth inh -14%.
For Cc1ccc(OCC(=O)N/N=C2\CCOc3c(C)cccc32)cc1 the results were Shiga inhibitor -6, Cycloheximide cs 9, LmPK inh -4%, FBPA Giardia inh 12%, TbPYK inhibitor 1% and RE007 growth inh -18%.
For O=C(/C=C/c1ccc(Cl)cc1Cl)c1nc2ccccc2[nH]1 the results were Shiga inhibitor 30, Cycloheximide cs -4, LmPK inh 1%, FBPA Giardia inh 7%, TbPYK inhibitor -5% and RE007 growth inh 7.9µM*.
`Clc1ccc(CSc2nnc(Cn3cnc4ccccc43)o2)cc1` gave Shiga inhibitor -4, Cycloheximide cs -5, LmPK inh 9%, FBPA Giardia inh -23%, TbPYK inhibitor -6% and RE007 growth inh 19%.
Screening Cc1cc(NS(=O)(=O)c2ccc(NC(=O)COc3c(C)ccc(C)c3C)cc2)nc(C)n1 returned TbPYK inhibitor -27%.
`CCOC1=NN(c2ccccc2)C(=O)/C1=C\N(C)C` gave Shiga inhibitor 43, Cycloheximide cs -2, LmPK inh -2%, FBPA Giardia inh 6%, TbPYK inhibitor -2% and RE007 growth inh 4%.
Screening Clc1ccc(Cc2nc(-c3ccncc3)no2)cc1 returned Shiga inhibitor 38, Cycloheximide cs 17*, LmPK inh -1%, FBPA Giardia inh 0%, TbPYK inhibitor 2% and RE007 growth inh -4%.
O=C(NCC1CC1)Nc1cccs1 was read as Shiga inhibitor 1, Cycloheximide cs 6, LmPK inh 1%, FBPA Giardia inh -5%, TbPYK inhibitor -2% and RE007 growth inh 1%.
`O=C(Nc1ccc(N2CCOCC2)cc1)c1cc(F)c(F)cc1Cl` gave Shiga inhibitor 56*, Cycloheximide cs 35*, LmPK inh 0%, FBPA Giardia inh 2%, TbPYK inhibitor -3% and RE007 growth inh -12%.
COc1cc(-c2nc(-c3ccc4c(c3)[nH]c(=O)n4C)no2)cc(OC)c1OC was read as TbPYK inhibitor 2%.
`Cc1cc(C(=O)Nc2ccc3[nH]ccc3c2)no1` gave Shiga inhibitor 74*, Cycloheximide cs 46*, LmPK inh 0%, FBPA Giardia inh -2%, TbPYK inhibitor -1% and RE007 growth inh 13%.
`COc1ccc2cc(C#N)c(N3CCOCC3)nc2c1` gave Shiga inhibitor -3, Cycloheximide cs -2, LmPK inh -5%, FBPA Giardia inh 4%, TbPYK inhibitor -1% and RE007 growth inh -2%.
`COc1ccc2oc(=O)c(-c3nnc(NCc4ccco4)s3)cc2c1` gave Shiga inhibitor 63*, Cycloheximide cs 31*, LmPK inh -4%, FBPA Giardia inh 1%, TbPYK inhibitor -4% and RE007 growth inh 5%.
COC(=O)c1ccccc1NC(=O)CSc1nc2nc(C)cc(C)n2n1 was read as TbPYK inhibitor 2%.
CCOC(=O)c1sc(-c2cccs2)nc1C was read as Shiga inhibitor 130*, Cycloheximide cs 43*, LmPK inh -18%, FBPA Giardia inh 7%, TbPYK inhibitor -3% and RE007 growth inh -10%.
`Cc1ccc(CCNS(=O)(=O)c2cc(-c3cc(C)no3)ccc2C)cc1` gave TbPYK inhibitor -6%[15.4 µM].
Screening NC(=S)N/N=C/c1ccc2c(c1)OCCO2 returned Shiga inhibitor 32, Cycloheximide cs 28*, LmPK inh -1%, FBPA Giardia inh inconclusive, TbPYK inhibitor -4% and RE007 growth inh -1%.
Screening O=C(NC[C@H]1CCCCN1)c1cc(OCC(F)(F)F)ccc1OCC(F)(F)F returned FBPA Giardia inh 0%.
`Cc1ccc(C(=O)c2oc3ccccc3c2NC(=O)COc2ccc(C(C)C)cc2)cc1` gave TbPYK inhibitor 3%.
CC(=O)Nc1ccccc1/C=C/c1ccc2c(C)ccc(O)c2n1 was read as Shiga inhibitor 18, Cycloheximide cs 17*, LmPK inh -1%, FBPA Giardia inh 12%, TbPYK inhibitor 1% and RE007 growth inh -5%.
Screening CC(C)(C)c1ccc(-c2nc(NCc3cccnc3)c3ccccc3n2)cc1 returned Shiga inhibitor 76*, Cycloheximide cs 51*, LmPK inh -2%, FBPA Giardia inh 2%, TbPYK inhibitor -2% and RE007 growth inh 6%.

Screening data from PubChem.
